Measured values taken from the supplement of paper PMC4954754.
± gives the uncertainty stated by the source.

system: HEK293T-Rex XBP1-RLuc; experiment: XBP1-RLuc splicing reporter activation, triplicate, relative to 500 nM thapsigargin (% of thapsigargin); higher = stronger IRE1/XBP1s reporter activation; settings: 6.8 µM; 18 h; screen: confirmation
Method: (§1)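 HEK293T-Rex cells stably expressing the ERSE-firefly luciferase (BiP promoter, ATF6-preferring) or XBP1-splicing Renilla luciferase (IRE1/XBP1s) reporter, 1536-well plates, compound at 6.8 µM for 18 hr at 37 °C; luminescence read […] and expressed as % activation = 100*(compound - median DMSO)/(median 500 nM thapsigargin - median DMSO). Primary screen was single-pass; confirmation screen in triplicate (mean ± SD).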

| SMILES | XBP1-RLuc splicing reporter activation |
| --- | --- |
| C=CCNC(=O)c1cc(-c2cccs2)on1 | 7.78 ± 0.96 |
| Nc1ccccc1NC(=O)c1ccc(Cl)cc1 | 10 ± 0.7 |
| CN(C)c1ccc(-c2nc3ccc(N)cc3[nH]2)cc1 | 13.4 ± 0.35 |
| Nc1nc(Nc2ccc(Cl)c(Cl)c2)nc2ccccc12 | 11.3 ± 0.79 |
| Cc1cnc(NC(=O)c2sc3nc4c(C)cccc4cc3c2N)s1 | 32.6 ± 0.95 |

system: HEK293T-Rex ERSE-FLuc; experiment: ERSE-FLuc reporter activation, triplicate confirmation, relative to 500 nM thapsigargin (% of thapsigargin); higher = stronger ATF6/ERSE reporter activation; settings: 6.8 µM; 18 h; screen: confirmation
Method: as §1

| SMILES | ERSE-FLuc reporter activation |
| --- | --- |
| COc1ccc(CCNC(=O)c2cccc(-c3ccc(N4CCOCC4)nc3)c2)cc1 | 48.7 ± 4.2 |
| Cc1ccc(O)c(NC(=O)c2cc(C(C)C)on2)c1 | 44.6 ± 1.3 |
| N#C/C(=C/c1ccc(O)c(O)c1)c1nc2ccccc2s1 | 51.2 ± 8.1 |
| C=CCNC(=O)c1cc(-c2cccs2)on1 | 72.1 ± 6 |
| COc1ccccc1/C=C/C(=O)Nc1ccc(Cl)cn1 | 27.9 ± 6.6 |
| COc1ccc(/C=C/c2ccc3cccc(OC(C)=O)c3n2)cc1OC(C)=O | 39.7 ± 5.5 |
| O=C(Nc1ccccc1O)c1ccc(NS(=O)(=O)c2cccc3cccnc23)cc1 | 25.6 ± 8.1 |
| O=C(NC(c1ccccc1)c1ccccc1)c1csc(-c2cnccn2)n1 | 30.5 ± 7.8 |
| O=C(/C=C/c1ccccc1)Nc1ccc(Cl)cn1 | 27.9 ± 6.3 |
| O=C1N/C(=C/c2ccc(O)cc2)C(=O)N1c1cccc(Cl)c1 | 68.2 ± 5.7 |
| CCN1C(=O)/C(=C\c2ccc(O)cc2O)SC1=S | 36.3 ± 8.3 |
| Nc1ccccc1NC(=O)c1ccc(Cl)cc1 | 33.6 ± 4.6 |
| CC(=O)c1cccc(Nc2nc(-c3ccc(O)c(O)c3)cs2)c1 | 31.6 ± 5.1 |
| O=c1[nH]c(/C=C2\C=Nc3ccccc32)c(O)n1-c1ccc(Cl)cc1 | 41.4 ± 5.5 |
| Nc1cn(-c2ccccc2)nc1-c1cccs1 | 28.6 ± 6.5 |
| COc1ccc(/C=C/c2nc3cc([N+](=O)[O-])ccc3s2)cc1O | 25.5 ± 3.9 |
| O=C1N/C(=C/c2ccc(O)cc2)C(=O)N1Cc1ccc(Br)cc1 | 37.1 ± 3.6 |
| Oc1ccc(-c2csc3nc(-c4ccccc4)nn23)c(O)c1 | 33.9 ± 2.6 |
| N#Cc1c(NC(=O)/C=C/c2ccco2)sc2c1CCCC2 | 29.4 ± 2.5 |

| SMILES | ERSE-FLuc reporter activation |
| --- | --- |
| CCCCCCc1ccc(-c2ncc(N)cn2)cc1 | 33.2 ± 4.7 |
| CN(C)c1ccc(-c2nc3ccc(N)cc3[nH]2)cc1 | 32.7 ± 4.4 |
| Cc1nc(-c2coc3c(O)c(O)ccc3c2=O)cs1 | 25.2 ± 4.1 |
| COc1ccc2c(Cl)c(C(=O)Nc3ccccc3C(N)=O)sc2c1 | 31.6 ± 1.1 |
| COc1cn(-c2ccc(F)cc2)nc1C(=O)Nc1ccccc1SC | 62.7 ± 4.5 |
| Cc1ccc(O)c(NC(=O)CN(C)S(=O)(=O)c2ccc(Cl)cc2)c1 | 29.8 ± 0.59 |
| COc1ccc(-c2csc(-c3ccc(O)cc3)n2)cc1 | 29.4 ± 5 |
| COc1cccc(/C=N/NC(=O)c2n[nH]c3c2CCCC3)c1 | 31.5 ± 1.1 |
| Nc1nc(Nc2ccc(Cl)c(Cl)c2)nc2ccccc12 | 43.5 ± 3.9 |
| C=CCNC(=O)c1cc(-c2ccccc2)on1 | 43.4 ± 5 |
| C=CCn1c(N2CCC(C(=O)NCCc3ccc(O)c(O)c3)CC2)nc2ccccc21 | 28.9 ± 6.2 |
| O=C(Nc1nc2c(s1)CCCC2)c1cccc2ccccc12 | 33.8 ± 2.4 |
| N/C(=N\N=C\c1ccc(O)c(O)c1)c1nonc1N | 71.1 ± 7.1 |
| Cc1cnc(NC(=O)c2sc3nc4c(C)cccc4cc3c2N)s1 | 28.6 ± 7.1 |
| COc1cccc(/C=N\NC(=O)c2n[nH]c3c2CCC3)c1 | 26.1 ± 2.5 |
| O=C(NCCc1ccccc1)c1cc(-c2cccs2)on1 | 34.5 ± 3.6 |
| Cc1ccc(O)c(NC(=O)CSc2n[nH]c(C)c2[N+](=O)[O-])c1 | 52.5 ± 14 |
| Cc1cc(C)nc(Nc2nc(-c3ccc(O)c(O)c3)cs2)n1 | 47.4 ± 6.5 |
